A short description of test [1]: AP1 Signaling Pathway (AID 357).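 Further: ME-180 reporter cells stimulated with EGF at its EC50 level; on the % scale 0 is the no-effect control and ±100 the full control effect.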 Put shortly: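 First, ME-180 AP-1-bla cells were cultured overnight at 37 °C in low-serum Opti-MEM. Next, titrated compounds with EC50 EGF were incubated 5 hours. Finally, CCF4 was added for 2.5 hours and the 460/530 nm ratio recorded.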
For test [2], the target named is Cytochrome P450 1A2 (Homo sapiens) (UniProt P05177). As to the kind of experiment: p450-cyp1a2 (AID 410; calls by dose curve; further: potency means the concentration at half of the fitted maximal effect;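 on activity change, negative = inhibition: -100% = full effect of reference inhibitor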). The method, boiled down: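 Luminescent readout of luciferin formed from Luciferin-ME by human CYP1A2; data normalized against complete inhibition by 57 uM furafylline. Enzyme 20nM, substrate 100uM at Km, 100mM KPO4 buffer, 60 min reaction at room temperature.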

The target of test [3] is Glucocorticoid receptor (Homo sapiens) (UniProt P04150). Nature of the test: GR-GFP Redistribution (AID 450;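 active means compounds whose dose series gives a full or clear partial fitted curve of increased nuclear translocation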; further: potency means the concentration at half of the fitted maximal effect). The following applies: U2OS GR-GFP nuclear translocation, laser cytometry, 2 h.
Test [4] has the same target. Nature of the test: GR-EFC Redistribution (AID 451; calls by dose curve; further: potency means the concentration at half of the fitted maximal effect). The following applies: CHO-K1 GR-EFC translocation, beta-gal luminescence, 2 h. The method, boiled down:
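CHO-K1 cells stably expressing nuclear-localized β-gal enzyme acceptor and GR fused C-terminally to the enzyme donor fragment; ligand-driven nuclear translocation restores β-gal by complementation. Compounds titrated up to 46 uM final, 2 h at 37 °C; luminescence read.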

Test [5] addresses Mitogen-activated protein kinase 10 (Mus musculus) (UniProt Q61831). Nature of the test: JNK3 AlphaScreen Assay (AID 530).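 Further: kinase came from lysate of stimulated human HepG2 cells; signal reports phosphorylation of biotinylated GST-cJun 1-79 at Ser73 with 10 µM ATP; on the % scale 0 is the no-effect control and ±100 the full control effect.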 The method, boiled down:
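Inhibitors reduce antibody binding to phosphorylated biotin-cJun, lowering AlphaScreen luminescence. Lysates from HepG2 cells pre-activated by IL-1beta plus TNF-alpha supplied JNK3; compounds were titrated.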
A general note: Bead proximity is the source of the signal in Alpha formats.

The target of test [6] is 3',5'-cyclic-AMP phosphodiesterase 4B (Homo sapiens) (UniProt Q07343). Nature of the test: qHTS Assay for Inhibitors of PDE-IV (AID 607; active means well fitted activation curve with a large enough effect in the main read-out, with a control signal flat, not every such curve was filed as active; further: % of control where 0% means no effect). The method, boiled down:
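HEK293 ACTOne cells with CNG channel (1000/well), endogenous PDE4; membrane potential dye, compounds up to 22.9 uM final. Fluorescence Ex 535/Em 590; RO 20-1724 (100 uM final) as reference.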
(In general: Quantitative high-throughput screening tests each substance at several concentrations.)

Test [7] in a line: qHTS Assay for Lipid Storage Modulators (AID 1519; calls by dose curve). The following applies: Drosophila S3 cells, BODIPY lipid droplet/cell ratio, laser cytometry, cells loaded with oleic acid; for activity change, negative = inhibition: at 25.7 µM (top of the series). Put shortly:
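Cells seeded at 5,000 per well were treated with compounds over a concentration series and loaded with oleic acid (400 uM, as added). Lipid droplet fluorescence (488 nm excitation, 500-530 nm channel) was read by laser-scanning cytometry and normalized to 20 uM Triacsin C.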

Test [8] deals with Ubiquitin carboxyl-terminal hydrolase 1 (Homo sapiens) (UniProt O94782). As to the kind of experiment: Inhibitors of USP1/UAF1: Pilot qHTS (AID 504865; active means well fitted inhibition curve with a large enough effect; further: nearly all actives have a fitted effect of over 35% in size; further: potency means the concentration at half of the fitted maximal effect). Put shortly: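 Kinetic fluorescence assay: 1nM USP1/UAF1, 15 min compound preincubation, then 150nM Ub-Rho; 480/540 nm.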
Test [9] is described as follows: Stat Signaling Pathway (AID 446).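 Further: ME-180 cervical cancer cells given 40 pM IL-6 alongside compound; SIE-controlled beta-lactamase reporter measured as 460/530 nm FRET emission ratio; on the % scale 0 is the no-effect control and ±100 the full control effect.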 Put shortly: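 ME-180 cells carrying a SIE-driven beta-lactamase reporter are stimulated with 40 pM IL-6 for 5 h at 37C in the presence of compound. The 460/530 nm FRET substrate ratio is read after 2.5 h at RT. Data are normalised to 300 pM IL-6 and to 125 nM JAK inhibitor controls.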
A short description of test [10]: NFAT Signaling Pathway (AID 444).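 Further: carbachol stimulus at about its EC50 of 1 µM final; on the % scale 0 is the no-effect control and ±100 the full control effect.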 The following applies: Jurkat NFAT-bla M1, carbachol, beta-lactamase ratio, 5 h; at 17.2 µM (top of the series). Put shortly: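 Jurkat cells carrying an NFAT-driven β-lactamase reporter and co-transfected muscarinic M1 receptor were treated with compound plus carbachol (1 uM final, an EC50 level) for 5 h at 37 °C. CCF4 loading followed for 1 h at RT; 460/530 nm ratio gave %activity.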

Test [11] addresses Luciferin 4-monooxygenase (Photinus pyralis) (UniProt P08659). Nature of the test: Biochemical firefly luciferase enzyme assay for NPC (AID 624030; active means well fitted inhibition curve with a large enough effect;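 further: purified P. pyralis luciferase at 10 nM with luciferin and ATP substrate; 0% = DMSO and -100% = full luciferase inhibition by PTC124 control; nearly all actives have a fitted effect of over 70% in size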). Put shortly:
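Counter-screen for direct inhibition of the luciferase enzyme by approved-drug library compounds, run at 10 nM enzyme in 50 mM Tris acetate (final). Luminescence was read within 5 min of enzyme-buffer addition and normalized to PTC124 versus DMSO (0%).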

Test [12] in a line: qHTS profiling for inhibitors of Plasmodium falciparum proliferation (AID 504749; active means well fitted inhibition curve with a large enough effect;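 further: 0% = DMSO vehicle and full inhibition = artemisinin control; nearly all actives have a fitted effect of over 60% in size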). The conditions noted are these: P. falciparum in erythrocytes, SYBR Green DNA, 72 h, at 12.8 µM (top of the series). Put shortly:
(§1)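 Parasite proliferation within erythrocytes, 72 h exposure. Endpoint: SYBR Green I fluorescence after overnight lysis at room temperature. Controls: 0.29 uM artemisinin, DMSO.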

Test [13] deals with 3D7. Described as above. The conditions noted are these: P. falciparum in erythrocytes, SYBR Green DNA, 72 h; series mostly up to 28.7 µM. The method, boiled down:
as §1

Test [14] concerns C2A. Described as above. The conditions noted are these: P. falciparum in erythrocytes, SYBR Green DNA, 72 h; series mostly up to 28.7 µM. Put shortly:
as §1

The subject of test [15] is CP211. Described as above. The following applies: P. falciparum in erythrocytes, SYBR Green DNA, 72 h; series mostly up to 28.7 µM. Put shortly:
as §1

The test system of test [16] is CP217. The test is described as above. The conditions noted are these: P. falciparum in erythrocytes, SYBR Green DNA, 72 h; series mostly up to 28.7 µM. The method, boiled down:
as §1

Test [17] concerns CP252. The test is described as above. The conditions noted are these: P. falciparum in erythrocytes, SYBR Green DNA, 72 h; series mostly up to 12.8 µM. Put shortly: as §1
Test [18] has as its system CP262. The test is described as above. The following applies: P. falciparum in erythrocytes, SYBR Green DNA, 72 h; series mostly up to 28.7 µM. The method, boiled down: as §1
For test [19], the system named is CP286. The description is as above. The following applies: P. falciparum in erythrocytes, SYBR Green DNA, 72 h; series mostly up to 28.7 µM. The method, boiled down: as §1
For test [20], the system named is ECU. The description is as above. The conditions noted are these: P. falciparum in erythrocytes, SYBR Green DNA, 72 h; series mostly up to 28.7 µM. The method, boiled down: as §1
Setting [21] is: measured here: cell count channel max response.
The mark [22] stands for this setting: measured here: lipid channel max response.

Where “and” joins values, the source holds several entries; their conditions need not be identical. Identical values can stand only once. Results filed as inconclusive are left out. Calls of active or inactive are those of the source. Unless noted, the call rests on the fitted dose curve; in most records, active means well fitted curve in either direction with a large enough effect (not every such curve was filed as active); inconclusive means small, poorly fitted or top-dose-only effect, or another doubt; inactive means flat fitted curve, though single readings scatter.

We go through seven molecules from PubChem BioAssay (NCATS).

3',5'-cyclic-AMP phosphodiesterase 4B (Homo sapiens), sequence (Q07343 whole entry, looked up): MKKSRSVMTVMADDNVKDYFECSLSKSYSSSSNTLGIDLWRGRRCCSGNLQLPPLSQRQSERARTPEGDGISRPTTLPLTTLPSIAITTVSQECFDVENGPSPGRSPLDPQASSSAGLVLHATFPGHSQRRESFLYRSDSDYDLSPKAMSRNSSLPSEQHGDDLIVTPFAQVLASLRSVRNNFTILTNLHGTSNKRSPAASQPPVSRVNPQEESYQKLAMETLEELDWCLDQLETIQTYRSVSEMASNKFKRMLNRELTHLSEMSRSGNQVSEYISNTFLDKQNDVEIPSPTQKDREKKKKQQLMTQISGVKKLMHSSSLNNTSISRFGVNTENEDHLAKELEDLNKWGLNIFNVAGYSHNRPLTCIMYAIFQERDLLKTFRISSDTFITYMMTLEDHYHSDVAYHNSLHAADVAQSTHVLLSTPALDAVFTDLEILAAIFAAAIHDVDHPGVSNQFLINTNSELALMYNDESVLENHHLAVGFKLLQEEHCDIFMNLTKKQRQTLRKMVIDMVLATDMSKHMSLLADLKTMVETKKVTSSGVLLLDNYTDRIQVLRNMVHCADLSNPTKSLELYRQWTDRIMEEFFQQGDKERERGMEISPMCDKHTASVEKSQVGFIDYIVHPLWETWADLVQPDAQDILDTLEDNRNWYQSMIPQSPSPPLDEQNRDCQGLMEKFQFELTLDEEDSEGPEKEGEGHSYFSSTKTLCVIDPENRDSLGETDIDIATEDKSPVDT
Glucocorticoid receptor (Homo sapiens), sequence (P04150 whole entry, looked up): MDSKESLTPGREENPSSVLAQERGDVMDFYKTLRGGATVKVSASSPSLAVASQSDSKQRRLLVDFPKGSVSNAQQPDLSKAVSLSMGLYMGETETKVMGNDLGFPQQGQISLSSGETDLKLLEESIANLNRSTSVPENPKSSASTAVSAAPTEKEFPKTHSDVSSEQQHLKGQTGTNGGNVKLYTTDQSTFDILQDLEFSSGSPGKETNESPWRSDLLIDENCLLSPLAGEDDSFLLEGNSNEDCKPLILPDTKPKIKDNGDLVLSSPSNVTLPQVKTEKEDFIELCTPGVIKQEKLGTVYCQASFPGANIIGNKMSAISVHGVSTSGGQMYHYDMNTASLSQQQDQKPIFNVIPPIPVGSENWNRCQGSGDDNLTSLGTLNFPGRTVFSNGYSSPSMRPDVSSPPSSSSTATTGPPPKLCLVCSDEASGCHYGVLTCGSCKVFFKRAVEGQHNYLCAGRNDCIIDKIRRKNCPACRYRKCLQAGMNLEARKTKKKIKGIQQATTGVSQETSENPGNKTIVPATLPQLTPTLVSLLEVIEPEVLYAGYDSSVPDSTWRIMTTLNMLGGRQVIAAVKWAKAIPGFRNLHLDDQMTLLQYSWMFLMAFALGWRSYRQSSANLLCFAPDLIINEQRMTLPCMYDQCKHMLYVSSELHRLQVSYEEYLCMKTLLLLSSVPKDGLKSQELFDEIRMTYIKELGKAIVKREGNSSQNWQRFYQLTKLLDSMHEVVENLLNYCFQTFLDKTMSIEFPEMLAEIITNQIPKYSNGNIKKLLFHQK
Cytochrome P450 1A2 (Homo sapiens), sequence (P05177 whole entry, looked up): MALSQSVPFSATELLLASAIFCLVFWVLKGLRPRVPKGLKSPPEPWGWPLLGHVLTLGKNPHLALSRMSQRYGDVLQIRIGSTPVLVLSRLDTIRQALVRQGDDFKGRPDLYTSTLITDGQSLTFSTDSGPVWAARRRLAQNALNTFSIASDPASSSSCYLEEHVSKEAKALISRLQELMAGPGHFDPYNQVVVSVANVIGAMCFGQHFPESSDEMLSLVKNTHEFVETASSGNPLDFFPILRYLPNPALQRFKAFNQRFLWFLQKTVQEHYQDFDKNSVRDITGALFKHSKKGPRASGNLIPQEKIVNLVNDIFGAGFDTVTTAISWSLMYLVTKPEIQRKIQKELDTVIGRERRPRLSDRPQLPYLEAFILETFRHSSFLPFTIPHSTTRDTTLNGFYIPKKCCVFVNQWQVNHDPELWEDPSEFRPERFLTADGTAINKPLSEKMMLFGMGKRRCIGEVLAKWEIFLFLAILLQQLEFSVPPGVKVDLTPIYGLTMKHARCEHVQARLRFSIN
Ubiquitin carboxyl-terminal hydrolase 1 (Homo sapiens), sequence (O94782 whole entry, looked up): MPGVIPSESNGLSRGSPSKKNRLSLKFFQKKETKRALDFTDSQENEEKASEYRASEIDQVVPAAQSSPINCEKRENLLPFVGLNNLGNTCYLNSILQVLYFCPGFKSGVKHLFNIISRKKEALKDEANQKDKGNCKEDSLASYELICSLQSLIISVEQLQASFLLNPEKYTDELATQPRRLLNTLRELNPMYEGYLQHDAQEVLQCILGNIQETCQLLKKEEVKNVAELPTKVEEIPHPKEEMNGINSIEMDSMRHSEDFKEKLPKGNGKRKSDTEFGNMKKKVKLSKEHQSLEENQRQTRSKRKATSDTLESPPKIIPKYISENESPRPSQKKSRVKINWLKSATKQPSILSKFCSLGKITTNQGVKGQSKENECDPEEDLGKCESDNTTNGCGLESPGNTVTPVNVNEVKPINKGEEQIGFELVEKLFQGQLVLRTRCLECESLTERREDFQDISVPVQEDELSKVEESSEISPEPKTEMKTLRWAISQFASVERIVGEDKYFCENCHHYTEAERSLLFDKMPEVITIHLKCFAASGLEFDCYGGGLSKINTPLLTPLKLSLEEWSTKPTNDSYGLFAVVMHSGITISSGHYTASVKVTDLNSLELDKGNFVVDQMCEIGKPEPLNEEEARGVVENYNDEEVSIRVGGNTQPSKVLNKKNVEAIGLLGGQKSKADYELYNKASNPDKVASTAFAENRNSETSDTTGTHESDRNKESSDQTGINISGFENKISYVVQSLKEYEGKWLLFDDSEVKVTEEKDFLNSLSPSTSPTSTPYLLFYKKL
Luciferin 4-monooxygenase (Photinus pyralis), sequence (P08659 whole entry, looked up): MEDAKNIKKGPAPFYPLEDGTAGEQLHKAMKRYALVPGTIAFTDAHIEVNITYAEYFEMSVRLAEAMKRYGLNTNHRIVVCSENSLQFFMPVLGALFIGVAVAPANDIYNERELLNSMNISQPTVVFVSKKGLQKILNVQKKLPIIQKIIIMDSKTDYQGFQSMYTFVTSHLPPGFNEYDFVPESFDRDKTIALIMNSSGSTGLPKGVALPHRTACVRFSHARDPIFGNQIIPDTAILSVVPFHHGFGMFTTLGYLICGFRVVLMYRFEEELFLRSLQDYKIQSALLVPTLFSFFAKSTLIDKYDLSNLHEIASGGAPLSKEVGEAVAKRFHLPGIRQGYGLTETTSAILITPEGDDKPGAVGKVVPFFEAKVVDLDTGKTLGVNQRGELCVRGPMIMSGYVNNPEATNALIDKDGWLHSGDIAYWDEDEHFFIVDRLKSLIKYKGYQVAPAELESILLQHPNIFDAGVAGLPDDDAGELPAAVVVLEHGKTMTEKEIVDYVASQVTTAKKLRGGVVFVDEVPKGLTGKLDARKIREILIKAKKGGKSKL

Turning to `C=C[C@]12CN(C)[C@H]3C1[C@@]1(C(=O)Nc4ccccc41)[C@H]1C[C@H]2[C@H]3CO1`, the outcome in test [1] and in test [5] was inactive. Moreover, the Potency result in test [2], in test [6] and in test [8] was “inactive” each time. Also, the Potency in [3] and in test [4] was > 20.6 µM (inactive) throughout. Moreover, the activity change, negative = inhibition in [7] is -5.3% (inactive). For the same molecule, the max response in test [7] (setting [21]) is -11.8%; in test [7] (setting [22]) it was -17.8%.

For the molecule `C[C@H]1CC[C@@]2(NC1)O[C@@H]1C[C@H]3[C@@H]4CC[C@@H]5C[C@@H](O)CC[C@@]5(C)[C@@H]4CC[C@]3(C)[C@@H]1[C@@H]2C`, the molecule was called inactive in [1], in [9] and in [5]. Also, the Potency entry in test [2] and in [6] was “inactive” each time. For the same molecule, the activity change, negative = inhibition in test [7] is -2.33% (inactive). Also, the max response in test [7] (setting [21]) is 0.178%; in test [7] (setting [22]) it was -2.87%.

Turning to `COc1cc2c(cc1OC)[C@H](C)NCC2`, the molecule was called inactive in [1], in [9] and in test [5]. Moreover, the activity change, negative = inhibition in [10] was 4.97% (inactive); in test [7], -2.81% (inactive). Also, the Potency in [3] is > 20.6 µM (inactive) and > 46 µM (inactive); in test [4], > 20.6 µM (inactive) and > 46 µM (inactive). Besides, the Potency entry in test [6] and in test [8] was “inactive” in each case. The max response in test [7] (setting [21]) was -4.52%; in test [7] (setting [22]) it was -9.32%.

As to `CCN[C@]1(c2cccs2)CCCCC1=O`, the call in [1], in test [9] and in test [5] was inactive. The activity change, negative = inhibition is -19.9% (inactive) in test [10] and 0.601% (inactive) in test [7]. Besides, the Potency in test [3] and in test [4] was > 20.6 µM (inactive) in each case. The Potency entry in test [6], in [11], in test [13], in test [14], in test [15] and in test [16] was “inactive” throughout. The Potency entry in test [17], in test [18], in test [19] and in test [20] was “inactive” each time. The max response in test [7] (setting [21]) was -13.4%; in [7] (setting [22]) it was -12.8%. In addition, the figures for the activity, negative = inhibition in [12] (parasite line A) and in test [12] (parasite line B) were -1.5% (inactive) and -1.41% (inactive), respectively.

As for `C[C@@H]1NCCc2cc(O)c(O)cc21`, the molecule was classed as inactive in test [1], in test [9] and in test [5]. The activity change, negative = inhibition in test [10] is -2.85% (inactive); in test [7], -2.45% (inactive). Besides, the Potency in test [3] and in test [4] was > 20.6 µM (inactive) each time. The Potency result in test [6] and in [8] was “inactive” throughout. The max response in test [7] (setting [21]) was -9.01%; in [7] (setting [22]) it was -11.5%.

As to `CN1CC[C@]2(C)c3cc(O)ccc3N(C)[C@@H]12`, the call in test [1], in [9] and in test [5] was inactive. Besides, the Potency in test [2] is 15.8 µM (active) and 31.6 µM (active); in test [3] it was > 46 µM (inactive) and > 20.6 µM (inactive); in test [4], > 46 µM (inactive) and > 20.6 µM (inactive); in test [8], 2.82 µM (active). Moreover, the Potency result in test [6] is “inactive”. The activity change, negative = inhibition in test [7] was -1.57% (inactive). Also, the max response was -15.4% in test [7] (setting [21]) and -17.5% in test [7] (setting [22]).

Turning to `CN(C)[C@@H]1C(=O)C(C(N)=O)=C(O)[C@]2(O)C(=O)C3=C(O)c4c(O)ccc(Cl)c4[C@](C)(O)[C@H]3C[C@@H]12`, the result in test [1], in [9] and in test [5] was inactive. Moreover, the activity change, negative = inhibition in test [10] is -5.59% (inactive); in [7] it was 0.321% (inactive). The Potency in test [3] and in [4] was > 20.6 µM (inactive) throughout. Further, the Potency entry in test [6], in test [11], in test [13], in test [14], in test [15] and in test [16] was “inactive” in each case. Besides, the Potency result in test [17], in [18], in test [19] and in test [20] was “inactive” in each case. Also, the max response is -2.07% in [7] (setting [21]) and -2.35% in [7] (setting [22]). In addition, the activity, negative = inhibition in test [12] (parasite line A) was -8.57% (inactive); in test [12] (parasite line B), -7.26% (inactive).
